# Compounds with a hit are over-represented: about 3.1% of the library has one in this group of screens.
# p47phox inh: blocks human p47phox regulatory protein of NADPH oxidases | p47phox/p22phox peptide binding, fluorescence polarization, 2 h | P14598 | inhibition, % at 24.7 µM | AID 1274 | actives 0.53% (n = 220,000);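 active means inhibition above about 30%, limit read from the data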;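 further: 0% = p47phox with labelled peptide and 100% = labelled peptide alone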
# Target sequence (P14598 whole entry, looked up): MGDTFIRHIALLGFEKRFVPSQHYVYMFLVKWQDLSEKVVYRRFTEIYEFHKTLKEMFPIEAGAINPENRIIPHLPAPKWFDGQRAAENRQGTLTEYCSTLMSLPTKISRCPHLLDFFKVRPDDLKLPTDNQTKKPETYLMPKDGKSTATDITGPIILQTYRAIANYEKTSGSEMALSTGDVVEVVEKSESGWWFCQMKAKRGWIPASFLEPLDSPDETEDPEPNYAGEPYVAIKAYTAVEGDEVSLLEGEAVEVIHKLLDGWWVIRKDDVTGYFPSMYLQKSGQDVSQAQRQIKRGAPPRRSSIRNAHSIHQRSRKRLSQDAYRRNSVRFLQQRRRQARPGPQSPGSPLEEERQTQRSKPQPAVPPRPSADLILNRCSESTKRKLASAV
# Mcl1-Noxa inh: Mcl-1/Noxa interaction inhibition. Q07820. TR-FRET Mcl-1/Noxa peptide binding, 2 h. inhibition, % at 21.7 µM. actives 1.5% (n = 220,000). AID 1022;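 active means compounds that cut the protein-peptide binding signal by more than 50% relative to plate controls in a single-dose test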;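 further: His-tagged Mcl-1 with rhodamine Noxa BH3 peptide and terbium anti-His antibody; 0% = Mcl-1 plus Noxa peptide wells and 100% = peptide-only wells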
# Mcl1 Bid PPI: disrupts binding of human Mcl-1 to Bid peptide; inhibition, % at 21.7 µM; TR-FRET Mcl-1/Bid-Dy647 peptide binding, 1536-well; Q07820; actives 0.97% (n = 220,000);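 active means compounds that cut the binding signal by more than half at the single screening dose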;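 further: His-tagged Mcl-1 with europium anti-His antibody binding Bid BH3 peptide; 0% = Mcl-1 plus peptide wells and 100% = peptide-only wells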
# 14-3-3 Bad PPI: disrupts binding of bovine 14-3-3 zeta to phospho-Bad peptide | actives 0.71% (n = 220,000) | inhibition, % at 21.7 µM | TR-FRET 14-3-3zeta/Dy647-pBad peptide displacement, 1 h;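 active means inhibition above about 70%, limit read from the data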;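 further: 0% = full 14-3-3 plus peptide FRET controls and 100% = background without 14-3-3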
# Mcl-1 Bim block: disrupts Bim peptide binding to human Mcl-1. Q07820. Bead-based flow cytometry, Bim peptide-Mcl-1 binding. inhibition, % at 10 µM. actives 0.1% (n = 190,000); in the data active means inhibition above about 40%;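 further: 0% = no compound tracer wells and 100% = peptide blocker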
# * = called active by the depositor; . = no result given; [ ] = remark or other dose.
SMILES,p47phox inh,Mcl1-Noxa inh,Mcl1 Bid PPI,14-3-3 Bad PPI,Mcl-1 Bim block
CCN(CC)CCCOc1nc(C)nc2c1oc1ccccc12,-5,23,-9,77*,0
Cc1sc(NC(=O)c2cc(-c3ccc(Cl)cc3)nc3ccccc23)c(C(N)=O)c1C,-41,77*,77*,79*,1
COc1ccc(-c2nc(-c3ccc(Br)o3)no2)cc1OC,13,21,56*,34,0
COc1ccc(-n2cc(-c3ccc(OC(F)F)cc3)[n+]3c2CCCCC3)cc1,-7,9,90*,12,-1
CC(=O)N1CCN(c2nc3cc4c(cc3nc2NS(=O)(=O)c2ccccc2)OCCO4)CC1,-9,40,-8,19,-1
CCOC(=O)c1c(CN2CCN(C)CC2)oc2ccc(O)cc12,-4,20,21,75*,-1
COc1ccc(N=C(N)SCc2ccccn2)cc1,7,42,67*,47,-2
CC(=O)Nc1ccc2cc3ccc(NC(C)=O)cc3nc2c1,-5,59*,1,6,.
CCOc1ccc(C2CC(=O)N(Nc3ccc([N+](=O)[O-])cc3[N+](=O)[O-])C2=O)cc1 (stereo not drawn),0,54*,0,1,.
CN(CCOC(=O)/C=C/c1ccccc1)C(C)(C)C,5,5,5,-16,-2
COc1cccc(NC(=O)c2ccc(-n3cccn3)nc2)c1,6,17,-22,-14,-3
Cc1cc(C2=NNC(=NC3CC3)SC2)c(C)n1-c1c(C)n(C)n(-c2ccccc2)c1=O,13,52*,7,15,-2
Nc1nc2n(n1)C(c1ccco1)CC(c1ccc(F)cc1)N2 (stereo not drawn),2,23,-17,-1,-1
Cc1ccc(C(=O)OC/C(O)=C(\C#N)c2nc3ccccc3[nH]2)cc1S(=O)(=O)N1CCOCC1,-44,-18,-28,-2,-2
Cc1ccc(CNc2nc(C)nc3sc4c(c23)CCC4)cc1,-6,-16,91*,-16,0
O=C(Nc1ccc2oc(-c3cccnc3)nc2c1)c1cccnc1,5,50,1,-21,3
COc1cc(OC)c2ccc(=O)oc2c1C(CCN1CCN(c2ccccc2)CC1)c1ccc(N(C)C)cc1 (stereo not drawn),94*,5,-135,-1,.
C=CCn1c(-c2ccco2)n[nH]c1=S,32*,42,-29,11,-2
COC(=O)c1cc(=O)n(Cc2ccc(OC)c(OC)c2)c(=Nc2ccc(F)cc2)s1,-5,2,-9,-1,-1
C#CCn1c(=NC(=O)c2ccc(S(=O)(=O)N3CCc4ccccc4C3)cc2)sc2cc(S(N)(=O)=O)ccc21,1,-51,22,59,-3
COc1ccc(Br)cc1CNC(=O)Nc1cccs1,98*,1,-21,-2,4
CCn1c(-c2cc(-c3cc(C)ccc3C)nc3ccccc23)n[nH]c1=S,-98,44,43,12,-2
N#CC(C#N)=C1c2cc(S(N)(=O)=O)ccc2-c2ccc(S(N)(=O)=O)cc21,10,50,29,81*,-5
CCN(CC)C(=O)COC(=O)c1cc(-c2ccc(OC)cc2)nc2ccccc12,-11,-8,97*,6,-4
O=C(O)C1CSC(c2ccccc2Cl)N1C(=O)c1ccc(Cl)cc1 (stereo not drawn),87*,0,12,-3,-1
SMILES,p47phox inh,Mcl1-Noxa inh,Mcl1 Bid PPI,14-3-3 Bad PPI,Mcl-1 Bim block
CCOC(=O)N1CCN(C(=O)c2cccn3c(=O)c4c5c(sc4nc23)CCCC5)CC1,-13,12,-18,-8,-3
Cc1ccc(C(=O)N2CCN(Cc3ccc4c(c3)OCO4)CC2)cc1[N+](=O)[O-],-2,-6,-33,-13,0
COc1ccc2nc(NC(=O)c3sc4nc(C)cc(C)c4c3N)sc2c1,-26,53*,-27,8,.
O=C(CNc1ccc2ccccc2c1)N/N=C/c1cc2ccccc2nc1Cl,-14,-18,-123,8,-4
COc1ccccc1-c1ccc(/C=C2/C=C(C)OC2=O)o1,-15,2,-4,11,-2
COc1ccc2nc(NC(=O)CSc3nnc(N)s3)sc2c1,-39,54*,14,55,1
CC(=O)N1CCN(CC(=O)Nc2cc([N+](=O)[O-])ccc2Cl)CC1,1,2,-48,-3,-1
COc1ccc(/C=C/C(=O)NCC(=O)N/N=C/c2cc(Br)ccc2OC)cc1,101*,-22,6,5,-4
C#CCOCCOCCOCCNc1nc(N2CCN(C(=O)[C@H]([C@@H](C)CC)n3cc(CCCN=C(N)N)nn3)CC2)nc(N2CCN(C(=O)[C@H]([C@@H](C)CC)n3cc(CCCN=C(N)N)nn3)CC2)n1,10,25,62*,77*,0
COC(=O)c1sccc1NC(=O)c1cc(C)on1,-10,1,63*,2,0
COc1ccc(CN2CCCC(C(=O)N3CCCC3)C2)cc1 (stereo not drawn),-2,-16,50,45,-3
Cc1cc(C)c(C)c(S(=O)(=O)NCCCN2CCOCC2)c1C,1,10,-1,86*,0
C=CCN1C=CC(=CC=C(C#N)C#N)C=C1,-2,-10,-46,1,.
CCC(c1nnnn1Cc1cccs1)N1CCN(C2CCCC2)CC1 (stereo not drawn),-5,31,54*,64,0
COc1cc(/C=C(\C#N)c2nc3c(s2)CCCC3)ccc1O,-46,51*,29,37,0
CC(=O)NC1C(=O)N=C(SC(C)C(=O)Nc2cccc(Cl)c2)NC1=O (stereo not drawn),2,19,-26,87*,0
CN(C1=C(NC(=O)c2ccc(Cl)cc2)C(=O)c2ccccc2C1=O)c1ccccc1,9,19,-54,-1,-6
Cc1ccc(SCCC(=O)NCCSCc2ccccc2C)cc1,-22,.,-24,-2,0
CCOC(=O)C1CCCN(c2c(N3CCN(C)CC3)c(=O)c2=O)C1 (stereo not drawn),7,-24,-21,6,0
CC(C)(C)NC(=O)NCc1cccnc1,17,6,-25,-7,.
COc1ccc(C)c2sc(=NC(=O)c3ccc(C(C)=O)cc3)n(C)c12,-1,-3,12,7,.
Cc1ccc(N=Nc2ccc(N)cc2C)c(S(N)(=O)=O)c1,-1,52*,15,3,.
CCOc1cc(C(=O)Nc2ccc(F)cc2)cc(Br)c1OC,-20,2,-10,-8,-7
Cc1cc(C)c(S(=O)(=O)NCC2CCC(C(=O)NCCCN3CCOCC3)CC2)c(C)c1 (stereo not drawn),39*,21,16,-8,-3
COc1ccc(CN2CCSCC2)cc1O,5,18,-7,76*,-1
N#CC1(NC(=O)CN2CCc3ccccc3C2)CCCC1,-2,-7,-8,2,-3
COC(=O)Cn1c(=O)c2c(n(Cc3ccccc3)c1=O)N/C(=C/c1ccc(Br)cc1)C2=O,-108,54*,-21,6,.
Cc1ccc(CSc2nc3ccccc3c(=O)[nH]2)cc1,-12,7,-49,71*,-2

# From PubChem
